PubChem BioAssay AID1347431 (National Center for Advancing Translational Sciences (NCATS), 2020)
Among all 1,200 compounds or so, fewer than 10 were called active. The call rests on the fitted dose curve; in most records, active means well fitted curve in the direction sought with a large enough effect; inconclusive means small, poorly fitted or top-dose-only effect, or another doubt; inactive means no such curve, though single readings can be large or run the other way. Only a sample is shown.

Experiment: Confirmatory qHTS assay for inhibitors of Activation Induced Cytidine Deaminase (AID): UDG signals
Settings: UDG coupled enzyme activity counter-screen; series mostly up to 115 µM
Source text: Assay Provider (PI) Patricia Gearhart Ph.D.
National Institute on Aging
National Institute of Health (NIH), Bethesda, MD
Assay Provider (PI) Rahul Kohli Ph.D.
Perelman School of Medicine
University of Pennsylvania, Philadelphia, PA
Activation-Induced Deaminase (AID) is a cytosine deaminase which converts cytosine into uracil within stretches of ssDNA. The presence of uracil in DNA initiates a cascade of mutagenic DNA repair to introduce point mutations and DNA double strand breaks. Specific targeting of AID to the immunoglobulin heavy chain loci (Igh) promotes mutagenesis in the antibody variable region for somatic hypermutation (SHM) or switch regions leading to class switch recombination (CSR). However, AID also plays a role in accumulating unnecessary mutations across the genome. Mis-targeting of AID results in the initiation of tumor development and leads to greater drug resistance among cancer cells when continually expressed. To identify an AID inhibitor, a small molecule library will be screened in collaboration with NCATS core facility at NIH. To confirm biological function, inhibitors will be examined in an in vitro murine B-cell activation assay and subsequent secondary validation screens. Top molecules will be further screened to identify inhibitory efficacy against a wild type primary splenocytes assay. Using these approaches, we hope to identify a small molecule with great efficacy and low toxicity for use as a molecular probe to further characterize AID's intricacies, or even as a therapeutic.
A FRET based analysis of cytosine deamination, was developed to identify potential inhibitors of AID catalytic activity. This screen has two signal output, Read 1 evaluates the AID inhibition response. The second readout (Read 2) evaluates UDG response and is uses as a counterscreen to exclude false positive inhibitors. Inhibition in AID and inactivity in the UDG signal is the desired outcome for this assay.
SEQUENCE No. (e.g., 1, 2, 3, etc.); […] (e.g., Cells, Incubation, Reagent, etc.); VALUE; DESCRIPTION
1a; Reagent; 3 uL; [4/3x] 1 uM AID/2.67 U/mL UDG
1b; Reagent; 3 uL; 2 U/mL UDG
1c; Reagent; 3 uL; 1 uM AID
2a; Compound; 46 nL; Follow-up plates (0.64 uM - 10 mM)
2b; Control; 46 nL; ATA ([…] - 10 mM)
3; Time; 10 min; incubation at room temperature
5; Time; 4 hr; incubation at room temperature
6; Reagent; 4 uL; [2x] 250 mM NaOH
7; Time; 15 sec; centrifuge at 1000 rpm
8; Time; 30 min; incubation at room temperature
9a; Detection; fluorescence (Read 1: AID); EnVision (PerkinElmer) plate reader, 540 excitation and 590 emission filters
9b; Detection; fluorescence (Read 2: UDG); EnVision (PerkinElmer) plate reader, 560 excitation and 665 emission filters
NOTES (numbers refer to sequence above)
1a; Reagents were dispensed in a medium-binding black solid-bottom Greiner plates (789176F) using a BioRptr liquid dispenser. Dispense 3 uL of [4/3x] 1 uM AID (provided by Kohli lab) and [4/3x] 2 U/mL UDG (NEB M0280L) into columns 1, 2, 5 to 48.
1b; Dispense 3 uL of [4/3x] 2 U/mL UDG into column 3.
1c; Dispense 3 uL of [4/3x] 1 uM AID into column 4.
2a; Compound (7-points [uM]: 0.64; 3.2; 16; 80; 400; 2,000; 10,000; […]) double pin-transferred (Dip Factor = 2) using the Kalypsys (Wako USA) pintool equipped with a 1536 pinhead for a final concentration range of 7.32 nM - 114 uM.
2b; 10 mM Aurintricarboxylic Acid (Sigma A1895) (ATA, 8-point, n = 2, 1:2.5 dilution in column 2) double pin-transferred (Dip Factor = 2) using the Kalypsys (Wako USA) pintool equipped with a 1536 pinhead for a [final] range of 186 nM - 114 uM.
3; Room temperature incubation.
4; Dispense 1 uL of substrate mixture from the Kohli lab [4x] […] DJC20 and [4x] 250 nM DJC23 into columns 1 to 48 .
5; Room temperature incubation.
6; Dispense 4 uL of substrate mixture [2x] 250 mM NaOH into columns 1 to 48.
7; Centrifugation step to remove bubbles.
8; Room temperature incubation
9a; Fluorescence signal (column label AID) was read using the EnVision plate reader. […]

SMILES | outcome
Cc1ccc(C)c(N2CCN(CCCNC(=O)c3cnn(-c4cccc(Cl)c4)c3C3CCN(C(=O)OC(C)(C)C)CC3)CC2)c1 | inactive
Cc1cccc(OC(C)C(=O)N2CCC(c3nc4ccccc4o3)CC2)c1C (stereo unspecified) | inactive
COc1ccc(-c2csc3nc(-c4ccc(C)cc4)oc(=O)c23)cc1OC | inactive
COc1ccc(OCCCn2c(=O)oc3ccc(C)cc32)cc1 | inactive
Cc1ccc(Cl)cc1N(C)C(=O)c1cc2ccc3cccnc3c2[nH]1 | inactive
COc1ccc(OC)c(NC(=O)Cn2c(=O)cc(C)c3c(C)nn(-c4cccc(Cl)c4C)c32)c1 | inactive
COc1ccccc1NC(=O)c1cc2cc3ccc(OC)c(Cl)c3nc2s1 | inactive
Cc1ccc(C)c(CSc2cn(CCNC(=O)c3cccs3)c3ccccc23)c1 | inactive
CCOc1ccc(NC(=O)CSc2nccn2-c2cccc(C)c2C)cc1 | inactive
CCOc1ccc(S(=O)(=O)c2c(C(=O)c3ccc(C)c(C)c3)cnc3ccccc23)cc1 | inactive
CCC1CCCCN1C(=O)CSc1nc(-c2ccc(OC)cc2)cc(C(F)(F)F)n1 (stereo unspecified) | inactive
CCn1cc(C(=O)NCc2ccccc2OC)c(=O)c2cc(S(=O)(=O)N3CCCCC3)ccc21 | inactive
Cc1ccccc1OCC(=O)Nc1cccc(C(=O)OCc2cc(=O)n3c(C)csc3n2)c1 | inactive
COc1ccc(CC(=O)N(Cc2nc(-c3ccc(C)cc3)no2)C(C)C)cc1 | inactive
Cc1ccccc1-c1nc(CS(=O)CC(=O)N2CCN(c3cc(Cl)ccc3C)CC2)c(C)o1 (stereo unspecified) | inactive
CS(=O)(=O)N(Cc1ccccc1)c1ccc(C(=O)Nc2ccc(Cl)cc2)cc1 | inactive
CCOC(=O)c1cc(-c2ccc(C)cc2)n(CCC(=O)Nc2ccc(OC)c(OC)c2)c1C | inactive
Cc1nc2c(-c3ccccc3)c(C)nn2c(C)c1CCC(=O)N1CCN(c2ccc(F)cc2)CC1 | inactive
C=Cc1ccc(CSc2nc(-c3ccc(C)cc3)nc3c2Cc2c(CO)cnc(C)c2O3)cc1 | inactive
CCc1ccc(CN(Cc2ccco2)C(=O)c2ccc(OC)cc2)cc1 | inactive
COc1ccc(CC(=O)NCC(c2cccs2)S(=O)(=O)c2ccc(Cl)cc2)cc1 (stereo unspecified) | inactive
Cc1cc(N(C)Cc2ccccc2)n2nc(-c3ccc(C(C)(C)C)cc3)nc2n1 | inactive
Cc1cc(C)cc(Nc2nc3cc(Cl)c(Cl)cc3nc2-n2nc(C)cc2C)c1 | inactive

SMILES | outcome
N#CC1=C2SCN(C3CCCCC3)CN2C(=O)CC1c1c(F)cccc1Cl (stereo unspecified) | inactive
Cc1c(C(=O)N(C)Cc2ccccc2)sc2nc(-c3ccc(F)cc3)cn12 | inactive
CCOC(=O)c1cccc(NC(=O)c2oc3c(c2C)-c2nn(CC)cc2CC3)c1 | inactive
COc1ccc(OCC(=O)NCC(c2ccc(Cl)cc2)N2CCCCC2)cc1 (stereo unspecified) | inactive
CC1CCCCN1C(=O)c1ccc2c(c1)N(Cc1ccc(Cl)cc1)C(=O)c1ccccc1S2=O (stereo unspecified) | inactive
Cc1ccc(Cl)cc1N1CCN(C(=O)Cn2cnc3nc4c(cc3c2=O)CCCC4)CC1 | inactive
CC(C)(C)C1CCc2c(sc(NC(=O)c3ccccc3F)c2C(=O)NCc2ccco2)C1 (stereo unspecified) | inactive
COc1ccc(C(=O)N2CCc3cc(OC)c(OC)cc3C2COc2ccccc2OC)cc1 (stereo unspecified) | inactive
COc1ccc(CCN2CCC(CNC(=O)c3cnn(-c4ccc(C)cc4)c3C3CCN(C(=O)OC(C)(C)C)CC3)CC2)cc1 | inactive
Cc1ccc(CNC(=O)C2CCCN(c3nc4ccccc4n4cccc34)C2)cc1 (stereo unspecified) | inactive
COC(=O)c1ccc(CSc2nnc3ccc4ccccc4n23)cc1 | inactive
Cc1cccc(N2CCN(C(=O)c3cccn3-c3nnc(N4CCCCC4)s3)CC2)c1C | inactive
Cc1ccc(-c2cn(-c3cccc(Cl)c3)c(S(=O)(=O)CC(=O)Nc3cccc(C)c3)n2)cc1 | inactive
Cc1ccc2c(c1)C(c1ccc(F)cc1)N(C(=O)COc1ccc(Cl)cc1Cl)CC(=O)N2 (stereo unspecified) | inactive
CCC(C(=O)N1CCN(c2ccccc2)CC1)n1nc(C)n2c(cc3sccc32)c1=O (stereo unspecified) | inactive
CCOc1ccccc1CNC(=O)c1cnc2sc(N3CCCCCC3)nn2c1=O | inactive
COc1ccc(N2CCN(C(=O)c3nn(C)c4c3CSc3ccccc3-4)CC2)cc1 | inactive
Cc1cccn2c(=O)c3cc(C(=O)N(Cc4ccccc4)C(C)C)sc3nc12 | inactive
CCCCN(CC)CCNC(=O)C1CCN(c2nnc(C)c3c(C)n(-c4ccc(C)cc4)nc23)CC1 | inactive
CCOC(=O)c1c(C)oc2nc(C)nc(N(CC(C)C)CC(C)C)c12 | inactive
CCCN(CCC)CCNC(=O)c1cc2c(-c3ccc(Cl)cc3)nn(C)c2s1 | inactive
CCCCN(CCCC)CC(O)Cn1cc(/C=C/C(=O)c2ccccc2)c2ccccc21 (stereo unspecified) | inactive
COc1cccc(N2CCN(C(=O)c3cnn(-c4ccc(C)cc4C)c3C3CCN(C(=O)OC(C)(C)C)CC3)CC2)c1 | inactive
